High-throughput results deposited in PubChem BioAssay by National Center for Advancing Translational Sciences (NCATS).
Vaccinia Venus – qHTS for Stage-Specific Inhibitors of Vaccinia Orthopoxvirus: Venus Reporter Primary qHTS | Vaccinia virus Venus reporter expression, fluorescence | Potency, µM (highest dose often 36.5 µM), for inactives: at the top dose activity change, negative = inhibition, actives largely listed as inhibitors | actives 0.46% (n = 330,000) | AID 720580, 2013; calls by dose curve; tested in A549 cells; note: nearly all actives have a fitted effect of over 30% in size
Vaccinia mCherry – qHTS for Stage-Specific Inhibitors of Vaccinia Orthopoxvirus: mCherry Reporter Primary qHTS | AID 720579, 2013 | Vaccinia virus mCherry reporter infection, fluorescence | actives 0.63% (n = 310,000) | Potency, µM (doses to about 36.5 µM), for the others: at the top dose activity change, negative = inhibition, most hits filed as inhibitors; calls by dose curve; tested in A549 cells; note: nearly all actives have a fitted effect of over 35% in size
FMDV inh – High Throughput Screening for Foot and Mouth Disease Virus Antivirals | FMDV antiviral cell-based qHTS | Potency, µM (highest dose often 57.9 µM), without a hit: at the top dose activity change, negative = inhibition, most hits filed as inhibitors | actives 1.2% (n = 410,000); calls by dose curve; tested in HEK293T cells; note: read-out not given here; nearly all actives have a fitted effect of over 45% in size
Giardia FBPA inh – qHTS Assay for Inhibitors of Fructose-1,6-bisphosphate Aldolase from Giardia Lamblia; A8B2U2; purified Giardia FBPA; Potency, µM (series often up to 59.6 µM), for the others: at the highest dose activity, negative = inhibition, actives largely listed as inhibitors; actives 0.71% (n = 290,000); AID 2451, 2010; active = well fitted inhibition curve with a large enough effect; inconclusive = small, poorly fitted or top-dose-only effect, or effect the other way; note: nearly all actives have a fitted effect of over 55% in size
Target sequence (A8B2U2 whole entry, looked up): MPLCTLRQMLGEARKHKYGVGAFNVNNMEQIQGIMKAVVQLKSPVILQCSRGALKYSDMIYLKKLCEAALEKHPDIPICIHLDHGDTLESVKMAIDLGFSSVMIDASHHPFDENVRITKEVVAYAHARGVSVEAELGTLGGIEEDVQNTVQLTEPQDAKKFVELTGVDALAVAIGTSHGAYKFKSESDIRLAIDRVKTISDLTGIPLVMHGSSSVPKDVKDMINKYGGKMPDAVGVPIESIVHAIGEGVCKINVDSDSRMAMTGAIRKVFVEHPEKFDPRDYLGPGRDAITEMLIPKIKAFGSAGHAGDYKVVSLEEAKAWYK
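40 nM FBPA preincubated 10 min at RT with compound (up to 57.5 uM final), then substrate plus GAPDH/TPI/NAD/arsenate coupling and diaphorase/resazurin added. Fluorescence read after 20 min at RT, 525/598 nm.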
Numbers without * were called inactive; i = inactive; ? = inconclusive; . = no result shown; ! = not active in a repeat; [ ] = another dose, or the depositor's remark. In the library only some 2.2% were active in any assay of this set; here they are far more common. % is set by controls: 0 for no effect and ±100 for the full control effect; potency is the fitted concentration of half-maximal effect.

SMILES	Vaccinia Venus	Vaccinia mCherry	FMDV inh	Giardia FBPA inh
O=C1NC(=S)N(c2ccccc2F)C(=O)/C1=C\c1cccs1	82.2%	32.5%	31.6µM*	-4.8%
COc1cccc(-c2nc(NCC3CCCO3)c3ccccc3n2)c1O (configuration not stated)	?	?	17.8µM*	-3.8%
C[C@@H]1CN([C@@H](C)CO)C(=O)c2cc(NC(=O)Nc3ccc(F)cc3)ccc2O[C@@H]1CN(C)Cc1ccc(Oc2ccccc2)cc1	10µM*	?	0.0%	.
COc1ccc(/C=C/c2nnc(NC(=O)COc3ccc(Cl)cc3)s2)cc1	-8.0%	11.0%	.	.
COc1ccccc1N1CCN(C(=O)CSc2nnc3n2C(C)(C)Cc2ccccc2-3)CC1	?	-26.1%	15.8µM*	12.0%
COc1ccc(-c2cc(N)n(S(=O)(=O)c3ccc(F)cc3)n2)cc1OC	?	7.08µM*	?	1.4%
COc1cc(OC)c(OC)cc1CN1CCCC(n2cc(C(=O)N3CCCCC3)nn2)C1 (configuration not stated)	-3.9%	-21.2%	-5.9%	.
c1ccc(-c2ccc(-c3nc(-c4ccccn4)no3)cc2)cc1	-10.2%	-25.2%	2.82µM*	-2.4%
CCC(OCC(O)CN1CCN(CCN2C(=O)c3cccc4cccc(c34)C2=O)CC1)c1ccccc1 (configuration not stated)	?	?	28.2µM*	-22.9%
COc1cc(C(=O)Nc2ccc(OCc3cc(=O)n4cccc(C)c4n3)cc2)cc(OC)c1OC	?	8.91µM*	0.0%	.
CC(=NNC(=O)c1ccncc1)c1ccccc1Cl	-1.6%	-14.1%	11.5%	.
Cc1cc(C)c(C#N)c(SCCS(=O)(=O)c2ccc(Cl)cc2)n1	?	4.47µM*	-21.2%	-2.5%
O=C(NC1CC1)[C@@H]1C[C@@H](Sc2nc3ccccc3[nH]2)CN1CC1CCCCC1	-14.7%	-23.7%	-9.8%	.
COc1ccccc1Nc1nn2c(=O)c3ccc(C(=O)NCc4ccc(F)cc4)cc3nc2s1	?	12.6µM*	?	.
CCCCn1cnc2c(SCc3cccc(F)c3)nc(N)nc21	-1.5%	-3.4%	24.4%	.
CCOC(=O)c1c(C)oc2c1c(C=NCCO)c(O)c1ccccc12	?	?	?	1.99µM*
C=CCOc1ccccc1CN1CCC(C(=O)Nc2cccc(-c3ccn[nH]3)c2)CC1	.	.	-20.1%	2.4%
Cc1cc(NC(=O)CSCC(=O)Nc2cc(C(F)(F)F)ccc2N2CCCC2)no1	-10.6%	-15.2%	28.2µM*	.
O=C(Nc1ccc(Cc2ccncc2)cc1)c1cccc([N+](=O)[O-])c1	-15.0%	-6.8%	-22.9%	-7.7%
Cn1nnnc1SCCCNCc1cc(Cl)ccc1OCc1ccccc1	-25.7%	-18.0%	-26.1%	.
Cc1ccccc1-c1ccc(CN2CCc3nnc(CNC(=O)c4ccccn4)n3CC2)cc1	-11.1%	-17.8%	-18.5%	.
Cc1ccccc1-c1nc2c(=O)n(C)c(=O)nc-2n(C)n1	0.891µM*	2.82µM*	.	.
CCN(CC)c1ccc(/C=N/NC(=O)c2cccc(S(=O)(=O)Nc3ccccc3OC)c2)cc1	.	.	-12.4%	-4.8%
COc1ccc(Br)cc1C1NC(c2ccc3c(c2)OCO3)=CC(c2ccccc2O)N1 (configuration not stated)	-19.1%	24.5%	.	.
COc1ccccc1OCC(O)Cn1c(=N)n(Cc2ccccc2)c2ccccc21 (configuration not stated)	.	.	?	-8.0%
SMILES	Vaccinia Venus	Vaccinia mCherry	FMDV inh	Giardia FBPA inh
O=C(Nc1ccc(S(=O)(=O)N2CCCCC2c2cccnc2)cc1)c1ccc(Br)cc1 (configuration not stated)	-26.6%	?	?	.
C=C1C(=O)OC2C[C@@]3(C)CCCC(=C)[C@@H]3CC12 (some centres not stated)	.	.	.	11.3%
CCOC(=O)[C@]12Cc3cc4ccccc4cc3[C@H]1N(Cc1ccccc1)C(=O)c1cc(OC)ccc12	?	?	7.94µM*	.
COc1ccc2c(c1)c(C(C)=O)c(C)n2CCc1ccccc1	.	.	14.1µM*	-1.7%
CCC(=O)N1CCc2cc(S(=O)(=O)N(CC)c3cccc(C)c3)ccc21	-5.4%	-20.8%	0.0%	0.8%
C=CCN=c1scc(-c2ccccc2)n1/N=C/c1ccccn1	12.7%	2.24µM*	9.7%	-8.8%
COC(C)(C)CCCC(C)C/C=C/C(C)=C/C(=O)O (configuration not stated)	-1.4%	i	-17.6%	4.7%
CCN1CCN(C(=O)C2CCN(Cc3nc(-c4cccc(Cl)c4)oc3C)CC2)CC1	-11.2%	-13.8%	-14.3%	6.1%
COc1ccc(CNC(=O)CSCc2cnn(-c3ccccc3)c2-n2cccc2)cc1OC	?	?	15.8µM*	.
COCCNC(=O)c1cn(C2CCN(C3CCCC3)CC2)nn1	4.1%	-5.8%	-2.4%	.
CC1(C)C(=O)Nc2ccccc2N1C(=O)CSc1nc(-c2ccccc2)cs1	-8.3%	-11.4%	15.8µM*	-1.2%
CCCCCCCCCCC1=C(C)C(=O)C(OC)=C(OC)C1=O	-14.8%[60.7 µM]	-12.3%[60.7 µM]	-21.1%[97.4 µM]	?
O=C(O)c1cc(N/N=C/c2ccc3c(c2)OCCO3)ccc1Cl	0.7%	-10.6%	2.51µM*	-0.4%
COc1ccc(C2CC(c3ccccc3)Oc3cc4c(cc32)OCO4)cc1 (configuration not stated)	.	.	.	15.8µM*!
Cc1nc2ccccc2c(=O)n1/N=C/c1cc(Br)ccc1O	-24.9%	?	-8.0%	-6.9%
CN(C)CC1CCn2c(c(C3=C(c4cn(C)c5ccccc45)C(=O)NC3=O)c3ccccc32)C1 (configuration not stated)	.	.	.	-8.3%
Cc1ccc(C(=O)Nc2ccc(Oc3cccc(C(F)(F)F)c3)nc2)cc1	?	?	?	3.7%
O=C(C[N+]1(CCO)CCOCC1)c1cccs1	-6.4%	-9.4%	.	.
C=CCN1C(c2cccc(C(F)(F)F)c2)=CS/C1=C(\C#N)c1nnc(N2CCOCC2)n1-c1ccccc1	-24.8%	-3.3%	-19.2%	.
Cc1cccc(-c2nc3c4ccccc4nc(N4CCN(c5cccc(Cl)c5)CC4)n3n2)c1	-9.1%	-14.9%	-17.7%	.
CCCCCCCCCCOC(=O)Cn1c(COc2ccccc2)[n+](C)c2ccccc21	11.2µM*	?	35.5µM*	2.7%
CO/N=C(\C(=O)N[C@@H]1C(=O)N2C(C(=O)OCOC(=O)C(C)(C)C)=C(/C=C\c3scnc3C)CS[C@H]12)c1csc(N)n1	-4.7%	i	1.2%	.
CCOC(=O)c1ccc(N2C(=O)c3[nH]nc(-c4ccc(OC)cc4)c3C2c2cccc(O)c2)cc1 (configuration not stated)	-24.9%	?	31.6µM*	.
